Measurements reported in PubChem BioAssay (NCATS).
Values joined by “and” are separate entries in the source; they are usually repeats but may differ in a detail not shown here. Identical values can stand only once. Results filed as inconclusive are left out. Active and inactive are the calls of the source. Unless noted, calls come from the whole dose curve; as a rule, active = well fitted curve in the direction sought with a large enough effect; inconclusive = small, poorly fitted or top-dose-only effect, or another doubt; inactive = no such curve, though single readings can be large; an effect the other way counts as inactive or inconclusive.

Legend:
[1] = Cellular Toxicity (caspase-3) Jurkat (AID 655); conditions: Jurkat caspase-3 activation, luminescence, DMSO = 0%, tamoxifen = 100%; at 92.2 µM (top of the series);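 note: cells exposed to compound for 16 h at 37 °C before reading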
Summary of the method: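 Luminescent Caspase-Glo 3/7 read-out (20 min, room temperature) after 16 h compound treatment at 37 C of 5000 Jurkat cells per well. AC50 derived by Hill-equation fitting, scaled between DMSO basal and 100 uM tamoxifen stimulation.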

[2] = Cellular Toxicity (caspase-3) HUV-EC-C (AID 656); note: potency is the fitted concentration of half-maximal effect
Summary of the method: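 Luminescent Caspase-Glo 3/7 readout after 16 h, 37 °C compound exposure of HUV-EC-C endothelial cells, 1000 per well, complete medium. AC50 derived by Hill fitting, with DMSO as baseline and 100 uM tamoxifen as full activation.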

[3] = Cellular Toxicity (caspase-3) BJ (AID 658);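 note: 0% = DMSO basal and 100% = 10 µM staurosporine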
Summary of the method: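 Plated BJ cells (1000/well) rested 5 hr, received compound for 16 hr at 37 °C, then Caspase-Glo 3/7 reagent for 1 hr at room temperature before luminescence reading.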

[4] = Cellular Toxicity (caspase-3) MRC-5 (AID 659);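 note: 0% = DMSO basal and 100% = 10 µM staurosporine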
Summary of the method: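 Apoptosis readout in MRC-5 cells: luciferase light generated after caspase 3/7 cleaves a peptide-aminoluciferin substrate, measured post 16 hr compound incubation at 37 °C.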

[5] = Cellular Toxicity (caspase-3) Mesangial (AID 660);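 note: combined caspase 3 and 7 activity read by Caspase-Glo luminescence; cells exposed to compound for 16 h before the caspase read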
Summary of the method: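 AC50 values come from Hill-equation fits of caspase 3/7 activation, measured as Caspase-Glo luminescence in human glomerular mesangial cells exposed to compound for 16 h at 37 °C; 100% set by 100 uM tamoxifen.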

[6] = Cellular Toxicity (caspase-3) H-4-II-E (AID 663);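 note: cells exposed to compound for 16 hr before readout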
Summary of the method: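 Caspase 3/7 activation measured in H-4-II-E cells in complete culture medium after 16 hr treatment at 37 °C, using luciferase-coupled substrate readout; AC50 values come from Hill-equation fits of normalized concentration-response data.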

[7] = Cellular Toxicity (caspase-3) Hek293 (AID 664);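 note: cells exposed to compound for 16 h at 37 °C before readout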
Summary of the method: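 Apoptosis readout: Caspase-Glo 3/7 signal in human HEK293 cells following 16-hour compound incubation. Responses scaled between DMSO baseline and 100 uM tamoxifen.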

[8] = Cellular Toxicity (caspase-3) N2a (AID 665);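 note: compound exposure lasted 16 h at 37 °C before readout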
Summary of the method: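 Concentration-response qHTS: compound-induced caspase-3/7 luminescence in N2a cells (16 h, 37 °C), relative to DMSO and 10 uM staurosporine controls; AC50 obtained using the standard Hill equation.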

[9] = Cellular Toxicity (caspase-3) NIH 3T3 (AID 666);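 note: caspase signal read after 16 h compound exposure; 0% = DMSO basal and 100% = 100 µM tamoxifen stimulation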
Summary of the method: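 Activity: caspase-3/7 induction, NIH 3T3 cells, 16 hr treatment at 37°C, luminescent Caspase-Glo detection; AC50 via Hill equation.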

[10] = Cellular Toxicity (caspase-3) Renal Proximal Tubule (AID 667);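 note: cells exposed to compound for 16 hours at 37 °C before detection; 0% = DMSO basal and 100% = 10 µM staurosporine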
Summary of the method: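 Caspase 3/7 activation measured by luminescent aminoluciferin release in primary rat proximal tubule cells after 16 hr compound exposure at 37 °C. AC50 from Hill-fitted concentration-response, scaled between DMSO and 10 uM staurosporine.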

[11] = target: Guanine nucleotide-binding protein G(i) subunit alpha-1 (Homo sapiens) (UniProt P63096); assay: qHTS Assay for Inhibitors of RGS12 GoLoco Motif Activity (Green Fluorophore) (AID 879);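 note: 0% = labeled peptide with Gαi1 and full inhibition = labeled peptide alone without protein; negative values mean loss of peptide binding seen as reduced polarization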
Summary of the method: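 A drop in FITC polarization marked displacement of the FITC-tagged RGS12 GoLoco peptide (10 nM) from Gαi1 (50 nM). Compounds were incubated 10 min at room temperature in Tris pH 7.5 buffer containing 150 mM NaCl, 0.1 mM GDP and 0.05% NP40; unlabeled peptide titration served as control.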

[12] = target: Cytochrome P450 2C9 (Homo sapiens) (UniProt P11712); assay: qHTS Assay for Inhibitors and Substrates of Cytochrome P450 2C9 (AID 883); note: % is set by controls: 0 for no effect and ±100 for the full control effect; nearly all actives have a fitted effect of over 60% in size
Summary of the method: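 Human CYP2C9 (10nM) hydroxylated Luciferin-H (100uM, at its KM) to luciferin in 25mM KPO4. Compound was preincubated 10 min at 37C, then NADPH regeneration started a 60 min reaction at 37C. Luminescence was read after detection reagent, normalized to 57uM sulphaphenazole.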

[13] = target: Cytochrome P450 3A4 (Homo sapiens) (UniProt P08684); assay: qHTS Assay for Inhibitors and Substrates of Cytochrome P450 3A4 (AID 884); note: nearly all actives have a fitted effect of over 50% in size; note: potency is the fitted concentration of half-maximal effect
Summary of the method: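 Luminescent readout of luciferin produced by CYP3A4 (20 nM) dealkylation of Luciferin-PPXE, 25 uM (its KM). NADPH-driven reaction ran 60 min at RT after 10 min compound preincubation; data scaled to 57 uM ketoconazole as 100% inhibition.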

[14] = target: Cytochrome P450 2D6 (Homo sapiens) (UniProt P10635); assay: qHTS Assay for Inhibitors and Substrates of Cytochrome P450 2D6 (AID 891); note: nearly all actives have a fitted effect of over 60% in size; note: potency is the fitted concentration of half-maximal effect
Summary of the method: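 Luminescent read-out of luciferin formed by 5 nM human CYP2D6 demethylating 30 uM Luciferin-ME EGE (Km level) over 60 min at room temperature after NADPH regeneration addition. Data normalized to full inhibition by 1.43 uM quinidine.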

[15] = qHTS Assay for Identification of Small Molecule Antagonists for NFkB Signaling Pathway (AID 895; active = well fitted inhibition curve with a large enough effect in the signal ratio, with a control signal flat, not every such curve was filed as active; the % refers to the signal ratio; note: potency is the fitted concentration of half-maximal effect)
Summary of the method: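 NFkB-bla ME-180 cervical carcinoma cells with beta-lactamase reporter under NFkB response element; compounds added, then TNF alpha at 10 pM final (EC50), 5 h at 37 C. LiveBLAzer substrate 2 h, room temperature; emission 460/530 nm at 405 nm excitation.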

[16] = target: Cytochrome P450 2C19 (Homo sapiens) (UniProt P33261); assay: qHTS Assay for Inhibitors and Substrates of Cytochrome P450 2C19 (AID 899); note: nearly all actives have a fitted effect of over 60% in size; note: potency is the fitted concentration of half-maximal effect
Summary of the method: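 Human CYP2C19 (5nM) with Luciferin-H EGE at 10uM (its KM) in 50mM KPO4 was preincubated with compound for 10 min at 37C. NADPH regeneration started a 60 min 37C reaction. Luciferin was read by luminescence, normalized to 57uM ketoconazole.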

[17] = Confirmation and Secondary Assay for Modulators of Hemoglobin Beta Chain Splicing at IVS2 654 locus (AID 910);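 note: per-well total GFP intensity by laser scanning cytometry after 2-day treatment; % of control where 0% means no effect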
Summary of the method: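 HeLa cells stably carrying EGFP interrupted by mutant beta-globin IVS2-654 intron (CMV-driven) were treated with compound for 2 days at 37C; corrected splicing was scored as total peak GFP intensity per well (488 nm excitation, 500-520 nm emission).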

[18] = Cellular Toxicity (caspase-3) SHSY5Y (AID 657)
Summary of the method: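 Luminescent Caspase-Glo 3/7 read-out, 1 hr room temperature, follows 16 hours of compound treatment of SH-SY5Y cells at 37 °C. Normalization: DMSO basal, 10 uM staurosporine as 100%; AC50 values from Hill-equation concentration-response fits.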

[19] = Cellular Toxicity (caspase-3) SK-N-SH (AID 661);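 note: 0% = DMSO basal and 100% = 10 µM staurosporine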
Summary of the method: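 Apoptosis readout in SK-N-SH neuroblastoma: Caspase-Glo 3/7 luminescence following 16 hr treatment in complete culture medium. Normalization used DMSO and 10 uM staurosporine controls.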

[20] = target: Cytochrome P450 3A4 (Homo sapiens) (UniProt P08684); assay: qHTS Assay for Activators of Cytochrome P450 3A4 (AID 885); note: nearly all actives have a fitted effect of over 65% in size
Summary of the method: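 Human CYP3A4 dealkylates Luciferin-PPXE to luciferin, which luciferase detection converts to light. Substrate was at its KM (25uM), buffer 200mM KPO4, reaction 60 min at RT.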

Chain of Cytochrome P450 2C19 (Homo sapiens) (P33261 whole entry, looked up): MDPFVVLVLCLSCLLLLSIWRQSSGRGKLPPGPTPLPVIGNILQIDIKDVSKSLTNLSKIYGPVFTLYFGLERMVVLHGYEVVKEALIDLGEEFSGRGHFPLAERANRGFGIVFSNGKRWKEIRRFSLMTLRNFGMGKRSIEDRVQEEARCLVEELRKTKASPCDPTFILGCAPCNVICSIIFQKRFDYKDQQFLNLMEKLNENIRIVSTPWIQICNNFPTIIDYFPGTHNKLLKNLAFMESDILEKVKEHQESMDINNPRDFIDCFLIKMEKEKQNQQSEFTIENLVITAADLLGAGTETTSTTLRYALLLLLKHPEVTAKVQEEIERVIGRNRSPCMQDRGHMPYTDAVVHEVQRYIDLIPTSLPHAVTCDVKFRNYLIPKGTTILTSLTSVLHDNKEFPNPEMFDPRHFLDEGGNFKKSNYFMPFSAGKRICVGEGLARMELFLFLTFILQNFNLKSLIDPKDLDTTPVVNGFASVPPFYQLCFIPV
Chain of Guanine nucleotide-binding protein G(i) subunit alpha-1 (Homo sapiens) (P63096 whole entry, looked up): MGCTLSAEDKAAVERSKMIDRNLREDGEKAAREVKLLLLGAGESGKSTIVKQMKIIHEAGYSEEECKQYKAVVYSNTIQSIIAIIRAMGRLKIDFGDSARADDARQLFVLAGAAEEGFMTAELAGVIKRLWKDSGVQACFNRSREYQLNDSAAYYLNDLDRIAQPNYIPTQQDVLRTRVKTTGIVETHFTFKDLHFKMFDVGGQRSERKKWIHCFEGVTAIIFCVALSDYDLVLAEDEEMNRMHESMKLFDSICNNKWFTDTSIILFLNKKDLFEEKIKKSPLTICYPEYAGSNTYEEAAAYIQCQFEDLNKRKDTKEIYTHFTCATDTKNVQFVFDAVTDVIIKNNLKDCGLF
Chain of Cytochrome P450 3A4 (Homo sapiens) (P08684 whole entry, looked up): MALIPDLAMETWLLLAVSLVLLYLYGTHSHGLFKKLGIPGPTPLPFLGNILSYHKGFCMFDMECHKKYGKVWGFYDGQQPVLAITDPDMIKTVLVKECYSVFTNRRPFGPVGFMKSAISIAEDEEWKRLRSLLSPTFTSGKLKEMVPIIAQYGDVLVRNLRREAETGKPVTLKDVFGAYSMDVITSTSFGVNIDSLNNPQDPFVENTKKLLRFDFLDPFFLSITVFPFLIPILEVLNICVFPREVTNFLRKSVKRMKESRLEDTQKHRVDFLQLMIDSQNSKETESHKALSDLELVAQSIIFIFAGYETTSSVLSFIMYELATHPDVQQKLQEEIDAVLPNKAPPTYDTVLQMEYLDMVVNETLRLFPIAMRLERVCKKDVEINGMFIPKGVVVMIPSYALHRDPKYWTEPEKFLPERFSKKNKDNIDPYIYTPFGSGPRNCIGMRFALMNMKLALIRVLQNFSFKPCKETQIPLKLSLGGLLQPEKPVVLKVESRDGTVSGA
Chain of Cytochrome P450 2D6 (Homo sapiens) (P10635 whole entry, looked up): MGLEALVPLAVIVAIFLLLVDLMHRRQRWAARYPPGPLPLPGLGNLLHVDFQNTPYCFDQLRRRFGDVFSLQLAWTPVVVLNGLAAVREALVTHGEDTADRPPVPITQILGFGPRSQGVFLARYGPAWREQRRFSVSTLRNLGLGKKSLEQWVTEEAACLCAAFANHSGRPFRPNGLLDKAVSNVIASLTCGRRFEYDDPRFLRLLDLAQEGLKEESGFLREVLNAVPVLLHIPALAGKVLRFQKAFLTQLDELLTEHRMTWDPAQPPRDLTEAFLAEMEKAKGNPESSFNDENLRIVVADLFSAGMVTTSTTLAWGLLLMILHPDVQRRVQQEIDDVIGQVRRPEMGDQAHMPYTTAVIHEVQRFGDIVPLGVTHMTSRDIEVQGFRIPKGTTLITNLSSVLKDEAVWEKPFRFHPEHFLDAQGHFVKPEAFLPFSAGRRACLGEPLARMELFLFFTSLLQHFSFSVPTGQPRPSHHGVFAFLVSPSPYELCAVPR
Chain of Cytochrome P450 2C9 (Homo sapiens) (P11712 whole entry, looked up): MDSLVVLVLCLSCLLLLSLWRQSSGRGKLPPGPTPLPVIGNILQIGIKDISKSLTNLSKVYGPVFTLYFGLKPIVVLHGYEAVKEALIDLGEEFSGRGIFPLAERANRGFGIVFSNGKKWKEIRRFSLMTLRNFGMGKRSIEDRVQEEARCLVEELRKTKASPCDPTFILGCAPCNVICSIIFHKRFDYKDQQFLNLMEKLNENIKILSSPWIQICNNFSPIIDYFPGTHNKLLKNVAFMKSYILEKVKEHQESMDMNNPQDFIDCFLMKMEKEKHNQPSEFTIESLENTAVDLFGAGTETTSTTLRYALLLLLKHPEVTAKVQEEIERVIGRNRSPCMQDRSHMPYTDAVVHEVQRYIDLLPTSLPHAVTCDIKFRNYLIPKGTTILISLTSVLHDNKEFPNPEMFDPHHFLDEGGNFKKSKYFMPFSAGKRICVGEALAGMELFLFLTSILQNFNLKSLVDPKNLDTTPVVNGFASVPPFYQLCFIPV

O=C(O)CCCc1ccc(N(CCCl)CCCl)cc1
inactive: Potency [2] | outcome [3] | outcome [4] | outcome [5] | outcome [6] | outcome [7] | outcome [8] | outcome [9] | outcome [10] | outcome [11] | outcome [12] | Potency [13] | Potency [14] | Potency [16] | outcome [17]
active: caspase-3 activation [1] 96.5% | Potency [15] 8.91 µM

O=c1[nH]oc2c1CCNC2
inactive: outcome [11] | outcome [12] | Potency [13] | Potency [15] | outcome [17]

COc1cc(OC)c(OC)cc1C=O
inactive: caspase-3 activation [1] 1.29% | Potency [2] | outcome [18] | outcome [3] | outcome [4] | outcome [5] | outcome [19] | outcome [6] | outcome [7] | outcome [8] | outcome [9] | outcome [10] | Potency [13] | outcome [17]

CN1C[C@H](C(=O)N[C@]2(C)O[C@@]3(O)[C@@H]4CCCN4C(=O)[C@H](Cc4ccccc4)N3C2=O)C=C2c3cccc4[nH]cc(c34)C[C@H]21
inactive: Potency [2] | outcome [18] | outcome [3] | outcome [4] | outcome [5] | outcome [19] | outcome [6] | outcome [7] | outcome [8] | outcome [9] | outcome [10]

CC(C)NC(C)C
inactive: caspase-3 activation [1] 0.66% | Potency [2] | outcome [18] | outcome [3] | outcome [4] | outcome [5] | outcome [19] | outcome [6] | outcome [7] | outcome [8] | outcome [9] | outcome [10] | Potency [13]

CC(C)c1cccc(C(C)C)c1O
inactive: caspase-3 activation [1] 0.709% | Potency [2] | outcome [18] | outcome [3] | outcome [4] | outcome [5] | outcome [19] | outcome [6] | outcome [7] | outcome [8] | outcome [9] | outcome [10] | outcome [11] | Potency [15] | outcome [17]

Oc1ccc(Cl)cc1
inactive: caspase-3 activation [1] -0.847% | Potency [2] | outcome [18] | outcome [3] | outcome [4] | outcome [5] | outcome [19] | outcome [6] | outcome [7] | outcome [8] | outcome [9] | outcome [10] | Potency [13] | outcome [17]

CCOC(=O)CC(SP(=S)(OC)OC)C(=O)OCC (centres undefined)
inactive: caspase-3 activation [1] -0.413% | Potency [2] | outcome [18] | outcome [3] | outcome [4] | outcome [5] | outcome [19] | outcome [6] | outcome [7] | outcome [8] | outcome [9] | outcome [10] | outcome [20]

Clc1ccc(C(c2ccc(Cl)cc2)C(Cl)(Cl)Cl)cc1
active: Potency [2] 50.1 µM
inactive: caspase-3 activation [1] 7.14% | outcome [18] | outcome [3] | outcome [4] | outcome [5] | outcome [19] | outcome [6] | outcome [8] | outcome [9] | outcome [10] | Potency [13] | outcome [17]

Cc1ncsc1CCCl
active: Potency [16] 7.94 µM

Nc1ccc(O)cc1
inactive: outcome [20]

NC(=O)CS(=O)C(c1ccccc1)c1ccccc1 (centres undefined)
inactive: Potency [13] | outcome [17]

NC(=O)c1cc([N+](=O)[O-])cc([N+](=O)[O-])c1
active: Potency [13] 7.94 µM
inactive: outcome [20] | outcome [17]

O=c1oc2ccccc2c(O)c1Cc1c(O)c2ccccc2oc1=O
inactive: outcome [17]

C=CCN1C[C@H](C)N([C@H](c2ccc(C(=O)N(CC)CC)cc2)c2cccc(OC)c2)C[C@H]1C
active: Potency [14] 1.58 µM

CC(C)N(CCC(C(N)=O)(c1ccccc1)c1ccccn1)C(C)C (centres undefined)
inactive: outcome [17]

c1ccc2c(c1)sc1ccccc12
inactive: Potency [13] | outcome [17]

COc1ccc2c(c1)C13CCCC[C@@H]1C(C2)N(C)CC3 (some centres undefined)
active: Potency [14] 3.98 µM

O=C(CCCN1CCC2(CC1)C(=O)NCN2c1ccccc1)c1ccc(F)cc1
active: Potency [14] 2.51 µM and 1.58 µM | Potency [16] 6.31 µM
inactive: outcome [11] | outcome [20] | Potency [15] | outcome [17]

COc1cc(-c2ccc(=O)[nH]n2)ccc1OC(F)F
inactive: outcome [12]

CC(C)(C)NCC(O)c1ccccc1Cl (centres undefined)
inactive: Potency [13] | outcome [17]

CC(NC(C)(C)C)C(=O)c1cccc(Cl)c1 (centres undefined)
inactive: Potency [13] | outcome [17]

CCC1(c2ccc(N)cc2)CCC(=O)NC1=O (centres undefined)
inactive: outcome [20] | outcome [17]

O=C1c2ccccc2C(=O)c2ccccc21
inactive: Potency [13] | outcome [17]

C=CCc1ccc(O)c(OC)c1
inactive: outcome [20]

CCCCCCNC(=O)n1cc(F)c(=O)[nH]c1=O
inactive: outcome [20]
active: Potency [13] 20 µM

CCC1(CC)C(=O)C=CNC1=O
inactive: Potency [13] | outcome [17]

Cn1c(=O)c2[nH]cnc2n(C)c1=O
inactive: Potency [16]

CNC(C)(C)Cc1ccccc1
inactive: Potency [13] | outcome [17]

CCOP(=S)(OCC)Oc1ccc2c(C)c(Cl)c(=O)oc2c1
inactive: outcome [20] | outcome [17]

COc1c2c(cc3c1OCO3)CCN(C)C2
active: Potency [14] 3.98 µM
